Screening results from PubChem BioAssay.
A selection: hits, their analogues and other compounds. The true share with any hit is near 2.4%.
GLP-1R agonist: activates the human GLP-1 receptor; P43220; HEK293 GLP-1R CRE-luciferase, luminescence, 4-6 h; cells express a hypersensitive GLP-1R form; Potency, µM (highest dose often 45.6 µM), inactives show at the top dose activation, actives largely listed as activators; hit rate 0.007% among 380,000; AID 624172; also: potency is read from the fitted curve at half-maximal effect; % of control where 0% means no effect
GLP1R cytotox: cytotoxicity in counter-screen for GLP-1R inverse agonists; HEK293 cAMP-luciferase reporter cells, luminescence, 24 h; Potency, µM (top dose mostly 38.3 µM), inactives show at the top dose activity change, negative = inhibition, hits mostly inhibitors; hit rate 0.13% among 410,000; AID 624418;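 also: loss of luciferase light is scored as toxicity; potency is read from the fitted curve at half-maximal effect; % is scaled to controls: 0 for no effect and ±100 for the full control effect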
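Seeding density was 200 cells/uL; after overnight-length (12 h) culture, 23 nL compounds went on for 24 h at 37 °C. Readout used a luciferase detection reagent, luminescence taken after 12 min at room temperature.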
TRHR PAM: allosterically enhances the human TRH receptor; P34981; TRHR cells, fluo-8 calcium fluorescence, EC20 TRH enhancement; enhancement, % at 2 µM; hit rate 0.66% among 360,000; AID 493056; in the data active = enhancement above about 30%; also: 0% is about no effect
Target sequence (P34981 whole entry, looked up): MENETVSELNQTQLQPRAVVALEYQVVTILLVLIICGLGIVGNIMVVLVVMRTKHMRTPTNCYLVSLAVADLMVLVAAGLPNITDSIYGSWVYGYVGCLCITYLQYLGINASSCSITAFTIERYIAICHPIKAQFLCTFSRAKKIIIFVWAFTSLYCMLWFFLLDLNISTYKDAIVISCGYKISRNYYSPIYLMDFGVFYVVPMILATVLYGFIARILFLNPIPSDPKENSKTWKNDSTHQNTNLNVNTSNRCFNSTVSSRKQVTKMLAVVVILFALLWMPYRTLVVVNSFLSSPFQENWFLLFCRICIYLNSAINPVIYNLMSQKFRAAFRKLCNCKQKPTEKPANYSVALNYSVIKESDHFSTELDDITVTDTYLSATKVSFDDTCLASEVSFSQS
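Enhancer read-out: after compound pinning and an initial kinetic agonist-mode read, an EC20 of TRH (10 nM final) was injected and fluo-8 calcium signal (Ex 480/Em 530) followed at 1 s/cycle for 100 cycles in TRHR-expressing cells.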
PTHR1 ag: PTHR1 (human) receptor agonism. hit rate 0.075% among 410,000. Potency, µM (series often up to 115 µM), for the others: at the highest dose activation, hits mostly activators. HEK293 GP2 PTHR1 cells, GloSensor cAMP luminescence, 1 h; also: potency is read from the fitted curve at half-maximal effect; nearly all actives have a fitted effect of over 55% in size
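HEK-293-derived GP2 cells expressing PTHR1 and a GloSensor cAMP reporter, 3,000/well, plated overnight, given luciferin plus IBMX (each 0.5 mM as added) for 1 h at 37 °C, then compound for 1 h at 37 °C. Luminescence was read after 15 min at room temperature.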
GLP1R inv ag: acts as inverse agonist at human GLP-1 receptor | HEK293 GLP-1R CRE-luciferase, luminescence, 24 h; GLP-1R form is constitutively active | P43220 | hit rate 1.6% among 410,000 | Potency, µM (doses to about 38.3 µM), inactives show at the top dose activity change, negative = inhibition, actives largely listed as inhibitors; also: potency is read from the fitted curve at half-maximal effect; % is scaled to controls: 0 for no effect and ±100 for the full control effect; nearly all actives have a fitted effect of over 55% in size
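HEK293 cells stably co-expressing a cAMP-responsive luciferase reporter and constitutively active GLP-1R were seeded, incubated 12 h, then exposed to compounds for 24 h at 37 C. Luminescence was read 12 min after detection reagent; inverse agonists lower signal.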
TRHR ag: TRH receptor (human) agonism; P34981; activation, % at 2 µM; TRHR cells, calcium flux fluo-8, FDSS agonist mode; hit rate 0.18% among 360,000; in the data active = activation above about 30%; also: 0% is about no effect
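In this calcium-flux screen, cells bearing human TRHR are dye-loaded with fluo-8, baselined for 10 cycles, then exposed to library compounds; positive kinetic calcium responses during the agonist phase mark hits, with TRH as control.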
The depositor's hits bear a star; [ ] = remark or other dose. Unless noted, calls follow the shape of the dose curve; as a rule, active = well fitted curve in the direction sought with a large enough effect; inconclusive = small, poorly fitted or top-dose-only effect, or another doubt; inactive = no such curve, though single readings can be large; an effect the other way counts as inactive or inconclusive.

`COC(=O)c1cc(=O)n(Cc2ccco2)c(=Nc2ccc(F)c(Cl)c2)s1` gave GLP-1R agonist -12%, GLP1R cytotox -15%, TRHR PAM 11, PTHR1 ag -36%, GLP1R inv ag 2.8µM* and TRHR ag 1.
`CCOc1ccccc1C1CC(=O)NC(SCC)=C1C#N` (configuration not stated) gave GLP-1R agonist 5%, GLP1R cytotox 2%, TRHR PAM 34*, PTHR1 ag 5%[57.5 µM], GLP1R inv ag 10% and TRHR ag -2.
Screening CCCCCC(=O)N1C[C@H](n2cc(-c3ccc(F)cc3)nn2)[C@@H](O)C[C@@H]1c1ccc(Cl)cc1 returned GLP-1R agonist -4%, GLP1R cytotox inconclusive, PTHR1 ag inactive and GLP1R inv ag 10µM*.
`Oc1ccc(-c2nc(-c3ccccc3)c(-c3ccc(Br)cc3)[nH]2)cc1` gave GLP1R cytotox inconclusive, TRHR PAM -5, PTHR1 ag -39%, GLP1R inv ag inconclusive and TRHR ag 0.
Screening O=C(CNC(=O)c1ccccc1F)N/N=C/c1cccs1 returned GLP-1R agonist 0%, GLP1R cytotox -6%, TRHR PAM -4, PTHR1 ag 8%, GLP1R inv ag 34% and TRHR ag 1.
`COc1ccccc1C(=O)Nc1ccc2c(c1)nc(CCNC(=O)c1ccccc1)n2C` gave GLP-1R agonist 17%, GLP1R cytotox 10µM*, TRHR PAM 4, PTHR1 ag -13%, GLP1R inv ag inconclusive and TRHR ag 0.
Screening Cc1nn(-c2ccc(Br)cc2)c(=O)c2ccccc12 returned GLP-1R agonist 10%, GLP1R cytotox 0%, TRHR PAM 4, PTHR1 ag inactive, GLP1R inv ag inconclusive and TRHR ag -1.
For O=C(Nc1cccc(O)c1)c1cc(-c2ccc3c(c2)OCO3)on1 the results were GLP-1R agonist -7%, GLP1R cytotox -9%, TRHR PAM -1, PTHR1 ag -92%, GLP1R inv ag 10µM* and TRHR ag 2.
Screening Cc1ccc(S(=O)C(c2ccccc2)c2ccccc2)cc1 (configuration not stated) returned GLP-1R agonist 1%, GLP1R cytotox -1%, PTHR1 ag inactive and GLP1R inv ag -20%.
`N#CC1(Cc2ccccc2)c2ccccc2C=CN1C(=O)c1ccccc1` (configuration not stated) gave GLP-1R agonist -6%, GLP1R cytotox 8%, TRHR PAM 0, PTHR1 ag -10%[57.5 µM], GLP1R inv ag 8.9µM* and TRHR ag 0.
Screening CC(C)(C)OC(=O)CNC(=O)c1[nH]cnc1C(=O)NCC(=O)OCc1ccccc1 returned GLP-1R agonist -1%, GLP1R cytotox 2%, TRHR PAM 1, PTHR1 ag -9%, GLP1R inv ag -28% and TRHR ag -1.
For OC1CCCN(Cc2nc(Cc3ccccc3Cl)no2)C1 (configuration not stated) the results were GLP-1R agonist -2%, GLP1R cytotox 0%, TRHR PAM 2, PTHR1 ag 19%, GLP1R inv ag 12% and TRHR ag 0.
CCOc1cc(/C=N/NC(=O)c2cccs2)cc([N+](=O)[O-])c1O was read as GLP-1R agonist 0%, GLP1R cytotox 0%, TRHR PAM 6, PTHR1 ag 29%, GLP1R inv ag 31% and TRHR ag -1.
Screening COC(C[C@@H](O)C[C@@H](O)[C@@H](C)OCc1ccccc1)OC returned GLP-1R agonist -3%, GLP1R cytotox 8%, PTHR1 ag inactive and GLP1R inv ag 9%.
